Source: the antibiotic and cytotoxicity screens of Wong et al. (2023)
Among all 39,000 compounds or so, about 3,300 (8.5%) were called active. Only a selection was taken, and actives are over-represented in it overall.

test system: HepG2; experiment: cytotoxicity call (relative viability < 0.9); settings: 10 µM

SMILES	cytotoxicity call
COc1cccc(S(=O)(=O)N(C)C[C@H]2OCc3cnnn3CCCC(=O)N([C@H](C)CO)C[C@@H]2C)c1	inactive
C[C@H]1CN([C@@H](C)CO)C(=O)c2cc(NC(=O)Nc3ccc(C(F)(F)F)cc3)ccc2O[C@H]1CN(C)S(=O)(=O)c1ccc(Cl)cc1	inactive
O=C(C[C@@H]1CC[C@H](NS(=O)(=O)c2ccccc2F)[C@@H](CO)O1)NCCCN1CCOCC1	inactive
C[C@H]1CCCCO[C@H](CN(C)C(=O)CCC(F)(F)F)[C@@H](C)CN([C@@H](C)CO)C(=O)c2cc(NS(=O)(=O)c3cccs3)ccc2O1	inactive
C[C@H]1CN([C@@H](C)CO)C(=O)c2cc(NS(C)(=O)=O)ccc2O[C@@H]1CN(C)C(=O)Nc1ccc(F)cc1	active
C[C@H]1CCCCO[C@@H](CN(C)Cc2ccncc2)[C@@H](C)CN([C@@H](C)CO)C(=O)c2cc(NC(=O)Nc3ccc(C(F)(F)F)cc3)ccc2O1	inactive
C[C@@H]1CCCCO[C@H](CN(C)S(=O)(=O)c2ccc(Cl)cc2)[C@@H](C)CN([C@H](C)CO)C(=O)c2cc(NC(=O)Nc3cccc4ccccc34)ccc2O1	inactive
COCCOC(=O)N1C(=O)[C@@]2(c3cc(C#Cc4ccc(OC)cc4)ccc31)[C@H](C(=O)N1CCCCCCC1)[C@H]1C(=O)O[C@H](c3ccccc3)[C@H](c3ccccc3)N1[C@@H]2c1ccc(O)cc1	inactive
O=C(C[C@@H]1C[C@@H]2c3cc(NC(=O)Nc4ccccc4F)ccc3O[C@@H]2[C@@H](CO)O1)NCc1ccc(Oc2ccccc2)cc1	active
c1cnc2c(c1)OCCN2	inactive
Cc1cc(C)c2c(c1)NC(=O)C[C@H]2c1cccc(Cl)c1Cl	active
COCCOC(=O)N1C(=O)[C@@]2(c3cc(C#CCC(C(=O)OC)C(=O)OC)ccc31)[C@H](C(=O)N1CCCCCCC1)[C@H]1C(=O)O[C@H](c3ccccc3)[C@H](c3ccccc3)N1[C@@H]2c1ccc(O)cc1	active
C[C@@H]1CN([C@H](C)CO)S(=O)(=O)c2ccc(C#Cc3cccc(F)c3)cc2O[C@@H]1CN(C)S(=O)(=O)c1cn(C)cn1	inactive
NC(=O)CN1C(=O)C(=O)c2cc(Cl)ccc21	inactive
COc1cccc(S(=O)(=O)N(C)C[C@H]2Oc3ncc(C#CCN(C)C)cc3C(=O)N([C@H](C)CO)C[C@@H]2C)c1	inactive
C[C@@H]1CN([C@H](C)CO)C(=O)c2cc(NC(=O)c3ccccc3)ccc2O[C@@H](C)CCCCO[C@H]1CN(C)S(=O)(=O)c1ccccc1	active
C[C@H]1CCCCO[C@@H](CN(C)S(=O)(=O)c2ccc(Cl)cc2)[C@@H](C)CN([C@@H](C)CO)C(=O)c2cc(NS(=O)(=O)c3ccc(F)cc3)ccc2O1	inactive
C[C@@H]1CN([C@H](C)CO)C(=O)c2cccc(NC(=O)c3nc4ccccc4s3)c2O[C@@H]1CN(C)C(=O)Nc1ccc(C(F)(F)F)cc1	inactive
C[C@@H]1CN([C@@H](C)CO)C(=O)c2cc(NS(=O)(=O)c3cccs3)ccc2O[C@@H](C)CCCCO[C@H]1CN(C)Cc1ccccc1	active
COc1ccc(NC(=O)Nc2ccc3c(c2)C(=O)N([C@@H](C)CO)C[C@H](C)[C@@H](CN(C)C(=O)Nc2ccccc2)OCCCC[C@H](C)O3)cc1	inactive
Cc1noc(C)c1NC(=O)N(C)C[C@H]1Oc2ccc(NS(C)(=O)=O)cc2C(=O)N([C@H](C)CO)C[C@H]1C	inactive
C[C@H](CO)N1C[C@H](C)[C@H](CN(C)Cc2ccc(C(F)(F)F)cc2)Oc2ccc(NC(=O)Nc3ccccc3)cc2CC1=O	inactive
NCCc1[nH]cnc1-c1cccs1	inactive
C[C@@H]1CN([C@H](C)CO)C(=O)c2cc(NS(=O)(=O)c3ccc(F)cc3)ccc2O[C@@H]1CN(C)CC1CC1	inactive

SMILES	cytotoxicity call
O=C1CCC(C(=O)O)CC1	inactive
C[C@@H]1CN([C@@H](C)CO)C(=O)c2cccc(NC(=O)NC3CCCCC3)c2O[C@@H]1CN(C)Cc1ccc(Cl)c(Cl)c1	inactive
CC(C)(C)Nc1nc(=O)[nH]c(=O)[nH]1	inactive
C[C@H]1CCCCO[C@H](CN(C)C(=O)Nc2ccc(C(F)(F)F)cc2)[C@@H](C)CN([C@@H](C)CO)C(=O)c2cc(N(C)C)ccc2O1	inactive
Cc1cccnc1[C@@H](NC(=O)C1CCN(CCOc2ccc(Cl)cc2Cl)CC1)c1ccc(Cl)cc1	inactive
COc1ccc(NC(=O)N(C)C[C@H]2Oc3ccc(NC(=O)Nc4ccc(C(F)(F)F)cc4)cc3CC(=O)N([C@@H](C)CO)C[C@H]2C)cc1	active
C[C@@H]1CN([C@H](C)CO)C(=O)c2cc(NS(C)(=O)=O)ccc2O[C@@H]1CN(C)Cc1ccc(C(=O)Nc2ccccc2N)cc1	inactive
COc1ccc(NC(=O)Nc2ccc3c(c2)C(=O)N([C@H](C)CO)C[C@H](C)[C@@H](CN(C)S(=O)(=O)c2ccc(C)cc2)OCCCC[C@H](C)O3)cc1	inactive
C[C@@H]1CN([C@H](C)CO)C(=O)Cc2cc(NC(=O)Nc3cccc4ccccc34)ccc2O[C@@H]1CN(C)Cc1ccc(Cl)c(Cl)c1	active
CC[C@@H](C[C@@H](O)[C@@H](C)[C@H]1CC[C@H]2C3=CC(=O)[C@H]4[C@H](C)[C@@H](OC(=O)c5ccccc5)CC[C@]4(C)[C@H]3CC[C@]12C)C(C)C	inactive
COc1ccc(CN(C)C[C@H]2OCCCC[C@H](C)Oc3ccc(NC(=O)NC(C)C)cc3C(=O)N([C@@H](C)CO)C[C@@H]2C)cc1	inactive
COc1ccc(S(=O)(=O)N(C)C[C@H]2Oc3ccc(NS(=O)(=O)c4ccccc4)cc3C(=O)N([C@H](C)CO)C[C@@H]2C)cc1	inactive
COc1ccc(S(=O)(=O)N(C)C[C@@H]2OCCCC[C@@H](C)Oc3ccc(NC(=O)c4ccccc4)cc3C(=O)N([C@H](C)CO)C[C@@H]2C)cc1	inactive
Cc1noc(C)c1NC(=O)Nc1ccc2c(c1)C(=O)N([C@H](C)CO)C[C@H](C)[C@H](CN(C)S(=O)(=O)c1ccc(Cl)cc1)OCCCC[C@@H](C)O2	inactive
COc1ccc(NC(=O)Nc2ccc3c(c2)C(=O)N([C@@H](C)CO)C[C@@H](C)[C@@H](CN(C)C(=O)C2CCCCC2)OCCCC[C@H](C)O3)cc1	inactive
C[C@H](CO)N1C[C@H](C)[C@H](CN(C)Cc2ccc(C(F)(F)F)cc2)OCCCC[C@H](C)Oc2ccc(NC(=O)Nc3ccc4c(c3)OCO4)cc2C1=O	inactive
CC(=O)O[C@H]1C[C@@H]2CC[C@@H]3[C@H](CC[C@@]4(C)[C@H]3C[C@H]([N+]3(C)CCCCC3)[C@@H]4OC(C)=O)[C@@]2(C)C[C@@H]1N1CCCCC1	inactive
COc1ccc(S(=O)(=O)N(C)C[C@H]2OCCCC[C@H](C)Oc3ccc(NS(C)(=O)=O)cc3C(=O)N([C@H](C)CO)C[C@@H]2C)cc1	inactive
C[C@@H]1CN([C@H](C)CO)S(=O)(=O)c2ccc(/C=C/c3ccccc3)cc2O[C@@H]1CN(C)C(=O)CN1CCOCC1	inactive
Cc1noc(C)c1NC(=O)N(C)C[C@@H]1Oc2ccc(NS(=O)(=O)c3c(C)noc3C)cc2C(=O)N([C@@H](C)CO)C[C@H]1C	inactive
CN1C(=O)c2cc(NC(=O)c3cccs3)ccc2OC[C@@H]2O[C@@H](CC(=O)NCC(F)(F)F)CC[C@@H]21	inactive
C[C@@H]1CN([C@H](C)CO)C(=O)c2cccc(NS(=O)(=O)c3ccc(F)cc3)c2O[C@H]1CN(C)S(=O)(=O)c1ccc(F)cc1	inactive
C[C@@H]1CN([C@H](C)CO)C(=O)c2cc(NC(=O)NC3CCCCC3)ccc2O[C@@H](C)CCCCO[C@@H]1CN(C)Cc1ccccc1	inactive
COCC(=O)N1CC[C@@H](O)[C@@H]1Cc1cnn(C)c1	inactive

SMILES	cytotoxicity call
C[C@H](CCC(=O)NCCS(=O)(=O)O)[C@H]1CC[C@H]2[C@@H]3[C@H](O)C[C@@H]4C[C@H](O)CC[C@]4(C)[C@H]3C[C@H](O)[C@]12C	inactive
COc1ccc(CN(C)C[C@H]2OCCCC[C@@H](C)Oc3ccc(NC(=O)Nc4ccc5c(c4)OCO5)cc3C(=O)N([C@@H](C)CO)C[C@@H]2C)cc1	inactive
Cc1ccc2nccc(C(=O)N3CCC[C@@H](Cn4cc(C(C)(C)N)nn4)C3)c2c1	inactive
C[C@@H]1CN([C@H](C)CO)C(=O)Cc2cc(NC(=O)Cc3ccccc3)ccc2O[C@@H]1CN(C)S(=O)(=O)c1ccc(F)cc1	inactive
Cc1noc(C)c1NC(=O)N(C)C[C@H]1OCCCC[C@@H](C)Oc2ccc(NC(=O)Cc3ccccc3)cc2C(=O)N([C@H](C)CO)C[C@@H]1C	inactive
C[C@H]1CN([C@@H](C)CO)C(=O)CCCn2cc(nn2)CO[C@@H]1CN(C)S(=O)(=O)c1ccc2ccccc2c1	inactive
C[C@@H]1CCCCO[C@@H](CN(C)Cc2ccc(C(F)(F)F)cc2)[C@H](C)CN([C@H](C)CO)C(=O)c2cc(NC(=O)CCCN(C)C)ccc2O1	inactive
C[C@@H]1CN([C@@H](C)CO)C(=O)c2cc(NC(=O)NC3CCCCC3)ccc2O[C@@H](C)CCCCO[C@H]1CN(C)Cc1ccccc1	inactive
Cc1ccc(S(=O)(=O)Nc2ccc3c(c2)C(=O)N([C@@H](C)CO)C[C@H](C)[C@H](CN(C)C(=O)Cc2ccccc2)OCCCC[C@@H](C)O3)cc1	inactive
C[C@@H]1CC[C@@]2(OC1)O[C@H]1C[C@H]3[C@H]4CC=C5C[C@@H](O[C@@H]6O[C@H](CO)[C@@H](O[C@@H]7O[C@@H](C)[C@H](O)[C@@H](O)[C@H]7O[C@@H]7O[C@@H](C)[C@H](O)[C@@H](O)[C@H]7O)[C@H](O)[C@H]6O)CC[C@]5(C)[C@@H]4CC[C@]3(C)[C@H]1[C@@H]2C	active
C[C@@H]1CCCCO[C@H](CN(C)Cc2ccc(Cl)c(Cl)c2)[C@H](C)CN([C@@H](C)CO)C(=O)c2cc(NC(=O)Nc3ccc4c(c3)OCO4)ccc2O1	active
C[C@@H]1CC[C@@]2(OC1)O[C@H]1C[C@H]3[C@H]4C[C@@H](O)[C@H]5C[C@@H](O[C@@H]6O[C@H](CO)[C@H](O[C@@H]7O[C@H](CO)[C@@H](O)[C@H](O[C@@H]8OC[C@@H](O)[C@H](O)[C@H]8O)[C@H]7O[C@@H]7O[C@H](CO)[C@@H](O)[C@H](O)[C@H]7O)[C@H](O)[C@H]6O)[C@H](O)C[C@]5(C)[C@@H]4CC[C@]3(C)[C@H]1[C@@H]2C	active
C[C@H](CO)N1C[C@H](C)[C@@H](CN(C)S(=O)(=O)c2ccc(F)cc2)Oc2cc(C#Cc3ccc(F)cc3)ccc2S1(=O)=O	inactive
C[C@H]1CN([C@@H](C)CO)C(=O)Cc2cc(NS(=O)(=O)c3ccccc3)ccc2O[C@H]1CN(C)Cc1ccc(Oc2ccccc2)cc1	inactive
COc1ccc(CN(C)C[C@H]2OCCCC[C@H](C)Oc3ccc(NS(=O)(=O)c4ccccc4)cc3C(=O)N([C@H](C)CO)C[C@H]2C)cc1	inactive
COc1ccc(NC(=O)N(C)C[C@H]2Oc3ccc(NS(=O)(=O)c4cn(C)cn4)cc3CC(=O)N([C@H](C)CO)C[C@H]2C)cc1	inactive
O=C(C[C@H]1C[C@H]2c3cc(NC(=O)c4ccc5c(c4)OCO5)ccc3O[C@H]2[C@@H](CO)O1)NCc1ccc(Oc2ccccc2)cc1	active
C[C@H]1CN([C@@H](C)CO)C(=O)c2cc(NC(=O)Nc3cccc4ccccc34)ccc2O[C@H]1CN(C)CC1CCCCC1	active
O=C(N[C@@H]1CC[C@H](CCn2cc(C3(O)CCCC3)nn2)O[C@H]1CO)C1CCOCC1	inactive
Cc1noc(C)c1NC(=O)Nc1ccc2c(c1)C(=O)N([C@H](C)CO)C[C@H](C)[C@H](CN(C)Cc1ccc3c(c1)OCO3)OCCCC[C@@H](C)O2	inactive
C[C@H]1CCCCO[C@@H](CN(C)C(=O)Nc2ccc3c(c2)OCO3)[C@@H](C)CN([C@@H](C)CO)C(=O)c2cc(NC(=O)C3CCCCC3)ccc2O1	inactive
O=C1N[C@@H](CC(=O)N2CCN(CCc3ccncc3)CC2)C(=O)Nc2ccccc21	inactive
C[C@@H]1CCCCO[C@@H](CN(C)Cc2ccc(C(F)(F)F)cc2)[C@@H](C)CN([C@H](C)CO)C(=O)c2cc(NC(=O)Cc3ccccc3)ccc2O1	active
COCCNCc1ccc(-c2cc3nccc(Oc4ccc(NC(=S)NC(=O)Cc5ccc(F)cc5)cc4F)c3s2)nc1	active
